This note sets out measurements from PubChem BioAssay (NCI).

Values joined by “and” are separate entries in the source; they are usually repeats but may differ in a detail not shown here. Identical values can stand only once. About 83,000 compounds went through this panel and 20% of them were active in at least one assay; those are over-represented in the sample as a whole.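 Assay: single dose, 48 h. Readout: percent growth (0 = no net growth; negative = cell death). Active: <10.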 Active and inactive are the calls of the source.

Test systems include HCT-15 colon; HT29 colon; SNB-75 CNS; SNB-19 CNS; U251 CNS; PC-3 prostate; SK-MEL-5 melanoma; UACC-62 melanoma; LOX IMVI melanoma; SK-MEL-28 melanoma; SK-MEL-2 melanoma; EKVX NSCLC; SN12C renal; UO-31 renal; TK-10 renal; A498 renal; CCRF-CEM leukemia; ACHN renal; CAKI-1 renal; MOLT-4 leukemia.
Common to all, as to experiment: NCI-60 one-dose screen, 48 h (100 = growth as untreated, 0 = no growth, -100 = all killed)
Common to all, as to settings: 10 µM unless noted

In the case of `CCN1CCN(C(=O)[C@]23CC[C@@H](C)[C@H](C)[C@@H]2C2=CC[C@@H]4[C@@]5(C)CCC(=O)C(C)(C)[C@@H]5CC[C@@]4(C)[C@]2(C)CC3)CC1`, the growth in the test on HCT-15 colon was 8.58% (active); in the test with HT29 colon it was -12% (active); with SNB-75 CNS, -3.49% (active); in the test on SNB-19 CNS, 20.9% (inactive); in the test with U251 CNS it was -44.9% (active); in the test with PC-3 prostate it was 4.66% (active). The growth is -84.1% (active) with SK-MEL-5 melanoma; -46.1% (active) in the test on UACC-62 melanoma; -85.2% (active) with LOX IMVI melanoma; -64.7% (active) with SK-MEL-28 melanoma; 12.3% (inactive) in the test on SK-MEL-2 melanoma; 28.4% (inactive) with EKVX NSCLC. Moreover, the growth was 7.97% (active) in the test with SN12C renal; -9.67% (active) with UO-31 renal; 18.7% (inactive) with TK-10 renal; -17.8% (active) in the test on A498 renal; -8.01% (active) in the test on CCRF-CEM leukemia.

Regarding `O=C(/C=C/c1ccc(F)cc1)Nc1ncc(Cc2ccc(F)cc2)s1`, the growth in the test with HCT-15 colon is 26.1% (inactive); with HT29 colon it was 13.7% (inactive); with SNB-75 CNS, 23.2% (inactive); with SNB-19 CNS it was 58.1% (inactive); in the test on U251 CNS, 33.6% (inactive); in the test on PC-3 prostate, 31.9% (inactive). Moreover, the growth in the test with SK-MEL-5 melanoma was 2.79% (active); in the test on UACC-62 melanoma, 14.1% (inactive); in the test with LOX IMVI melanoma it was 9.96% (active); in the test on SK-MEL-28 melanoma, 67% (inactive); in the test on SK-MEL-2 melanoma, 32.3% (inactive); in the test with EKVX NSCLC, 32.1% (inactive). The growth was 50.6% (inactive) in the test on SN12C renal; 47.2% (inactive) in the test with TK-10 renal; 32.5% (inactive) in the test on ACHN renal; 27.5% (inactive) with CAKI-1 renal; 21.8% (inactive) in the test on A498 renal; 34% (inactive) with CCRF-CEM leukemia. For the same compound, the growth with MOLT-4 leukemia was 30.9% (inactive).

On to `CCN(CC)CCOc1ccc(/C(=C(\Cl)c2ccccc2)c2ccccc2)cc1`, for which the growth in the test with HCT-15 colon is -1.24% (active) and 0.736% (active); with HT29 colon it was -46.7% (active) and 7.7% (active); in the test with SNB-75 CNS it was 27.2% (inactive) and 31.5% (inactive); in the test with SNB-19 CNS, 52.4% (inactive) and 86.6% (inactive); with U251 CNS, 23.1% (inactive) and 72.8% (inactive); in the test with PC-3 prostate, 49.1% (inactive) and 91.3% (inactive). Further, the growth is -97.4% (active) and -99.3% (active) in the test on SK-MEL-5 melanoma; -54.2% (active) and 9.63% (active) with UACC-62 melanoma; -42.7% (active) and 85.4% (inactive) in the test with LOX IMVI melanoma; 7.89% (active) in the test with SK-MEL-2 melanoma; 47.7% (inactive) and 87.7% (inactive) in the test with EKVX NSCLC; 54.8% (inactive) and 75.6% (inactive) with SN12C renal. Also, the growth was 24% (inactive) and 66.4% (inactive) with UO-31 renal; 111% (inactive) with TK-10 renal; 52.8% (inactive) and 81.3% (inactive) with ACHN renal; 41.3% (inactive) and 69.9% (inactive) in the test on CAKI-1 renal; 77.1% (inactive) in the test with A498 renal; 28% (inactive) and 89% (inactive) with CCRF-CEM leukemia.

As to `CC(=NCc1ccccc1)c1ccc(O)cc1O`, the growth in the test on HCT-15 colon was 101% (inactive); in the test with HT29 colon it was 104% (inactive); in the test with SNB-75 CNS it was 83.2% (inactive); with SNB-19 CNS, 103% (inactive); in the test with U251 CNS, 101% (inactive); in the test on PC-3 prostate, 81.7% (inactive). Also, the growth with SK-MEL-5 melanoma was 95% (inactive); in the test with UACC-62 melanoma it was 88.1% (inactive); with LOX IMVI melanoma, 94.1% (inactive); with SK-MEL-28 melanoma, 103% (inactive); with SK-MEL-2 melanoma, 107% (inactive); in the test with EKVX NSCLC it was 111% (inactive). In addition, the growth in the test with SN12C renal is 91.8% (inactive); in the test with TK-10 renal it was 92.8% (inactive); in the test with ACHN renal it was 96.6% (inactive); in the test with A498 renal it was 100% (inactive); in the test with CCRF-CEM leukemia, 85% (inactive); in the test with MOLT-4 leukemia it was 89.7% (inactive).

`Cc1nc(Nc2ncc(C(=O)Nc3c(C)cccc3Cl)s2)cc(N2CCN(CCO)CC2)n1`: the growth in the test with HCT-15 colon was 32.5% (inactive) and 21.3% (inactive); with HT29 colon, 5.06% (active) and -19.7% (active); in the test with SNB-75 CNS, -32.6% (active) and -35.7% (active); in the test with SNB-19 CNS it was 68.7% (inactive) and 40.1% (inactive); in the test on U251 CNS, 57.6% (inactive) and 37.2% (inactive); in the test on PC-3 prostate it was 54.1% (inactive) and 40.7% (inactive). Besides, the growth in the test on SK-MEL-5 melanoma is 66.6% (inactive) and 53.8% (inactive); in the test with UACC-62 melanoma it was 55.3% (inactive) and 34.9% (inactive); in the test with LOX IMVI melanoma it was -66.3% (active) and -93.8% (active); in the test with SK-MEL-28 melanoma, 64% (inactive) and 36% (inactive); in the test on EKVX NSCLC, 41.5% (inactive) and 33.2% (inactive); in the test with SN12C renal it was 24% (inactive) and 18.3% (inactive). Also, the growth with UO-31 renal is -0.429% (active) and -14.3% (active); with TK-10 renal it was -7.96% (active) and -61.7% (active); in the test with ACHN renal, 1.96% (active) and -15.4% (active); with CAKI-1 renal, -44.3% (active) and -28.7% (active); with A498 renal, -24.2% (active) and -40.1% (active); with CCRF-CEM leukemia, 77.3% (inactive) and 41.6% (inactive). Moreover, the growth in the test with MOLT-4 leukemia is 66.1% (inactive) and 29.6% (inactive).

As for `CN(C)CCCn1c2nc(=O)[nH]c(=O)c-2nc2cc(Cl)c(Cl)cc21`, the growth with HCT-15 colon was 87% (inactive); with HT29 colon it was 20.9% (inactive); in the test on SNB-75 CNS, 99.9% (inactive); in the test with SNB-19 CNS it was 100% (inactive); in the test with U251 CNS, 55.2% (inactive); in the test with PC-3 prostate, 60.2% (inactive). The growth is 78.3% (inactive) in the test with SK-MEL-5 melanoma; 97.9% (inactive) in the test with UACC-62 melanoma; 41.2% (inactive) with LOX IMVI melanoma; 106% (inactive) with SK-MEL-28 melanoma; 112% (inactive) in the test with SK-MEL-2 melanoma; 103% (inactive) in the test with EKVX NSCLC. In addition, the growth in the test with SN12C renal is 70.5% (inactive); in the test with TK-10 renal, 80.5% (inactive); in the test with ACHN renal, 87.8% (inactive); in the test with CAKI-1 renal, 79% (inactive); with A498 renal, 92.1% (inactive); in the test with CCRF-CEM leukemia, 45.6% (inactive). Besides, in the test with MOLT-4 leukemia, the growth was 64.8% (inactive).

As for `CC[C@@H]1NC(=O)[C@H]([C@H](O)[C@H](C)C/C=C/c2ccc(CN3C(=O)C(C)=C(C)C3=O)cc2)N(C)C(=O)[C@H](C(C)C)N(C)C(=O)[C@H](CC(C)C)N(C)C(=O)[C@H](CC(C)C)N(C)C(=O)[C@@H](C)NC(=O)[C@H](C)NC(=O)[C@H](CC(C)C)N(C)C(=O)[C@H](C(C)C)NC(=O)[C@H](CC(C)C)N(C)C(=O)CN(C)C1=O`, the growth in the test with HCT-15 colon is 67.8% (inactive); in the test on HT29 colon, 64.9% (inactive); with SNB-75 CNS, 72.8% (inactive); with SNB-19 CNS it was 76.1% (inactive); in the test with U251 CNS it was 71.2% (inactive); with PC-3 prostate, 39.8% (inactive). Besides, the growth was 60.5% (inactive) in the test with SK-MEL-5 melanoma; 73.3% (inactive) in the test on UACC-62 melanoma; 68.6% (inactive) with LOX IMVI melanoma; 82.3% (inactive) in the test with SK-MEL-28 melanoma; 81% (inactive) in the test on SK-MEL-2 melanoma; 49.1% (inactive) with EKVX NSCLC. The growth with SN12C renal was 83.9% (inactive); with TK-10 renal, 75% (inactive); in the test on ACHN renal, 74.7% (inactive); with CAKI-1 renal, 86.3% (inactive); with A498 renal, 54.2% (inactive); with CCRF-CEM leukemia, 63.6% (inactive). Further, the growth in the test with MOLT-4 leukemia is 62.4% (inactive).
